# Reference: PubChem BioAssay (NCATS)
# Values joined by “and” are separate entries in the source; they are usually repeats but may differ in a detail not shown here. Identical values can stand only once. Records with an inconclusive call do not appear. Unmarked numbers belong to inactive results. Active and inactive are the calls of the source. The call rests on the fitted dose curve; in most records, active means well fitted inhibition curve with a large enough effect; inconclusive means small, poorly fitted or top-dose-only effect; inactive means flat fitted curve, though single readings scatter. Peptide text beside a SMILES is read from it.
# Assay: Drug repurposing screens with cells derived from glioblastoma tumor samples (AID 1345199); further: nearly all actives have a fitted effect of over 40% in size
# Settings: GBM patient neurospheres viability, ATP luminescence, 48 h
# Method: CD133+ cells were isolated from GBM patient biopsies and cultured as neurospheres. Neurospheres from four patients were used to screen the NCATS pharmaceutical collection (NPC) library of approved drugs and bioactive compounds. […] The neurospheres were incubated with drugs for 48 hours in 1536-well format, then assayed with an ATP content cell viability assay. […] These hits were cherry picked to confirm activity in the four original GBM lines screened plus three other slower growing GMB lines (unable to yield enough cells for a full primary screen). Variable activities of the confirmed primary hits in the different GBM patient lines were observed. The patient line 206 responded to the greatest number of compounds and line 923 responded to the least amount of active compounds.
# [1] = at 20 µM (top of the series), tumour line C
# [2] = at 21.2 µM (top of the series), tumour line B
# [3] = at 21.2 µM (top of the series), tumour line D
# [4] = at 45.9 µM (top of the series), tumour line B
# [5] = at 45.9 µM (top of the series), tumour line D
# [6] = at 46.1 µM (top of the series), tumour line C
# [7] = at 46 µM (top of the series), tumour line A
# On the % scale 0 is the no-effect control and ±100 the full control effect; potency means the concentration at half of the fitted maximal effect.
smiles,measurement,setting,value
COC(=O)C1=C(C)NC(C)=C(C(=O)OC(C)C)C1c1cccc2nonc12 (stereo not given),"activity, negative = cell killing",[1],-16.7%
same,"activity, negative = cell killing",[2],-11.5%
same,"activity, negative = cell killing",[3],-1.17%
O=C(c1ccccc1)c1ccc2n1CCC2C(=O)O (stereo not given),"activity, negative = cell killing",[1],0.506%
same,"activity, negative = cell killing",[2],-13.1%
same,"activity, negative = cell killing",[3],-2.23%
same,"activity, negative = cell killing","at 21.3 µM (top of the series), tumour line A",-11%
same,"activity, negative = cell killing",[4],-9.76%
same,"activity, negative = cell killing",[5],-4.33%
same,"activity, negative = cell killing",[6],-1.4%
CC(S)C(=O)NCC(=O)O (stereo not given),"activity, negative = cell killing",[4],-0.523%
same,"activity, negative = cell killing",[5],-24.6%
same,"activity, negative = cell killing",[7],-28.9%
same,"activity, negative = cell killing",[6],-4.37%
O=C(CS(=O)Cc1ccco1)NCC=CCOc1cc(CN2CCCCC2)ccn1 (stereo not given),"activity, negative = cell killing",[4],-14.1%
same,"activity, negative = cell killing",[5],-2.16%
same,"activity, negative = cell killing",[6],-28%
same,Potency,tumour line A,25.1 µM (active)
CC(C)[C@H](N)C(=O)OCCOCn1cnc2c(=O)[nH]c(N)nc21,"activity, negative = cell killing",[4],-5.53%
same,"activity, negative = cell killing",[5],-4.6%
same,"activity, negative = cell killing",[6],14.5%
Cc1ccc(C(=O)c2cc(O)c(O)c([N+](=O)[O-])c2)cc1,"activity, negative = cell killing",[4],-17.5%
CC1(C)CCC(C)(C)c2cc(NC(=O)c3ccc(C(=O)O)cc3)ccc21,"activity, negative = cell killing",[4],-10.2%
same,"activity, negative = cell killing",[5],-17.2%
same,"activity, negative = cell killing",[7],-36.1%
c1ccc2[nH]c(-c3cscn3)nc2c1,"activity, negative = cell killing",[4],-26.3%
same,"activity, negative = cell killing",[6],7.08%
O=C(O)CCNC(=O)c1ccc(N=Nc2ccc(O)c(C(=O)O)c2)cc1,"activity, negative = cell killing",[4],-6.99%
same,"activity, negative = cell killing",[5],-11.2%
same,"activity, negative = cell killing",[7],-28%
same,"activity, negative = cell killing",[6],-6.53%
COC(=O)[C@H](Cc1ccccc1)NC(=O)[C@@H](N)CC(=O)O (H-Asp-Phe-OMe),"activity, negative = cell killing",[4],-10.7% and -0.538%
same,"activity, negative = cell killing",[5],-6.33% and -21.9%
same,"activity, negative = cell killing",[6],-19.7% and -4.06%
Nc1ccc(S(N)(=O)=O)cc1,"activity, negative = cell killing",[4],-13.5%
same,"activity, negative = cell killing",[5],-7.18%
same,"activity, negative = cell killing",[7],-12.5%
same,"activity, negative = cell killing",[6],10.5%
S=c1nc[nH]c2nc[nH]c12,"activity, negative = cell killing",[6],-28%
same,Potency,tumour line A,5.01 µM (active)
